Data from PubChem BioAssay (NCI).
Compounds without any hit were thinned out: in the full panel of roughly 79,000, 15% have a hit. The source made the active and inactive calls. No stated cut-off is given here; in the data, active means growth inhibition above about 70%; inactive means the rest.

Assay: NCI Yeast Anticancer Drug Screen. Data for the CLN2oe strain (AID 163);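 further: 0% = growth of vehicle-only control cultures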
Conditions: S. cerevisiae CLN2oe strain, active compounds read high
Protocol: Growth inhibition of yeast strains with defined genetic alterations is measured as a screen for potential anti-cancer activity. Selected strains with alterations in DNA damage repair or cell cycle control were exposed to compounds and growth inhibition was measured relative to vehicle treated controls. The strain used in this assay is CLN2oe

Measured: growth inhibition

CCCOC(=O)C(F)C(Br)C(=O)OCCC (stereo not given)
active: at 3.7 µM 87% | at 11.0 µM 97% | at 33.0 µM 97% | at 100.0 µM 98%
inactive: at 1.2 µM 48%

CN(C)CCNC(=O)c1cccc2c1Oc1c(cccc1[N+](=O)[O-])O2
inactive: at 1.2 µM 24% | at 3.7 µM 12% | at 11.0 µM 20% | at 33.0 µM 6% | at 100.0 µM 58%

CC(=O)Nc1ccc2c(c1)-c1ccccc1C2=O
inactive: at 1.2 µM -6% | at 3.7 µM -8% | at 11.0 µM -8% | at 33.0 µM -9% | at 100.0 µM 13%

O=[N+]([O-])c1cc(F)c(F)cc1Sc1cc(F)c(F)cc1[N+](=O)[O-]
inactive: at 1.2 µM -2% | at 3.7 µM 1%
active: at 11.0 µM 75% | at 33.0 µM 99% | at 100.0 µM 95%

CCOC(=O)c1[nH]cc(C)c1-c1cccn1-c1ccc(Cl)cc1[N+](=O)[O-]
active: at 100.0 µM 92%
inactive: at 1.2 µM -7% | at 3.7 µM -16% | at 11.0 µM -4% | at 33.0 µM -5%

CCCCCCSc1ncnc2[nH]ncc12
inactive: at 1.2 µM -7% | at 3.7 µM -8% | at 11.0 µM 3% | at 33.0 µM -4% | at 100.0 µM -4%

O=C(/C=C/c1cc(Cl)cc(Cl)c1O)c1cccc(O)c1
inactive: at 1.2 µM 9% | at 3.7 µM 23%
active: at 11.0 µM 74% | at 33.0 µM 98% | at 100.0 µM 98%

c1ccc2cc(NCNc3ccc4ccccc4c3)ccc2c1
inactive: at 1.2 µM -3% | at 3.7 µM -3% | at 11.0 µM -6% | at 33.0 µM -1% | at 100.0 µM 6%
